From PubChem BioAssay AID1986 (Sanford-Burnham Center for Chemical Genomics, 2009)
About 890 (0.31%) of roughly 290,000 compounds were called active. Rule as the data show it: active = inhibition mostly above about 52% (no sharp cut-off); inactive = mostly below about 76%. The full list was thinned out, with actives kept by preference.

Experiment: cell-free HIV fusion peptide-binding blockers – biochemical, uHTS, fluorescence dequenching, primary screen (AID 1986)
Settings: 30 min, at 20 µM, active compounds read high

| Compound | inhibition |
| --- | --- |
| COC(=O)C(=Cc1ccc(-c2ccsc2C(=O)OC)o1)C(=O)OC | -1% (inactive) |
| COCCNC(=S)N1CCN(c2cccc(C(F)(F)F)c2)CC1 | -0.5% (inactive) |
| COc1ccc(CC(=O)Nc2c(C(=O)N3CCN(c4ncccn4)CC3)oc3ccccc23)cc1 | -0.6% (inactive) |
| COc1ccc(N2C(=O)c3cccc4c(N(C)CCO)ccc(c34)C2=O)cc1 | 150% (inactive) |
| N#Cc1cccc(NC(=O)CSc2ccc3c4c(cccc24)C(=O)c2ccccc2-3)c1 | 74.2% (active) |
| CCOC(=O)c1sc(N/N=C/c2cc(Br)c(O)c(OC)c2)nc1C | 13.2% (inactive) |
| COc1cc(/C=C(\C#N)c2nc3ccc(C)cc3[nH]2)c([N+](=O)[O-])cc1OC | -2.7% (inactive) |
| Cc1ccc(SCCNCc2ccco2)cc1 | 0.3% (inactive) |
| Nc1nc(-c2ccco2)c(-c2ccco2)s1 | 1.2% (inactive) |
| COc1ccc(NCC(=O)N/N=C(\C)c2cc3ccccc3o2)cc1 | -3.3% (inactive) |
| CC(=O)Sc1nc(-c2ccccc2)[nH]c1S(=O)(=O)c1ccc(C)cc1 | 60.7% (active) |
| O=C(CN1CCN(c2ccc(F)cc2)CC1)Nc1ccc(S(=O)(=O)N2CCOCC2)cc1 | 0.3% (inactive) |
| COc1ccccc1/C=C/C=C1\Oc2c(ccc(O)c2CN(C)C)C1=O | 146% (inactive) |
| O=C(O)c1ccc(-n2c(O)c(C=C3N=c4ccccc4=N3)sc2=S)cc1 | 33.3% (inactive) |
| O=C(Nc1nnc(-c2ccco2)s1)C1CC1 | 0.3% (inactive) |
| COC(=O)c1cc(=O)c2cccc(OC)c2[nH]1 | -2.4% (inactive) |
| Cc1ccc(NC(=O)COC(=O)c2ccccc2-c2nc3ccccc3s2)c(C)c1 | 1.4% (inactive) |
| CCN(CC)S(=O)(=O)c1ccc2c(c1)nc(SCC(N)=O)n2-c1ccc(OC)cc1 | -1.3% (inactive) |
| CCOc1cc(/C=C2/C(=N)N3C(=NC2=O)SN=C3S(C)(=O)=O)ccc1OC(=O)c1ccco1 | 44.6% (inactive) |
| O=[N+]([O-])c1sccc1CS(=O)(=O)c1ccccc1 | -1.5% (inactive) |
| O=[N+]([O-])c1c(NCCO)cc(N2CCC3(CC2)OCCO3)c2nonc12 | -2.2% (inactive) |
| O=C(OC1CCCCC1)c1ccc2c(c1)C1C=CCC1C(C(=O)O)N2 (stereo unspecified) | 56.1% (active) |
| CSCC[C@H](NC(=O)N1CCn2c1nc1ccccc12)C(=O)N1CCCCC1 | 1.5% (inactive) |
| Nc1nnc(CC(=O)N/N=C/c2ccc([N+](=O)[O-])cc2)s1 | -2.4% (inactive) |
| O=C(O)c1c2c(nc3ccccc13)/C(=C/c1ccc(O)cc1)CC2 | 77.1% (active) |
| CCOC(=O)C1(Cc2ccccc2)CCCN(Cc2cnn(CC)c2)C1 (stereo unspecified) | -1.6% (inactive) |
